# Source: paper PMC11062922 (Nature Chemical Biology, 2023)
# Read-outs that look alike come from different tables or passages of the source.
# Columns and labels:
# Parameters in all cases: species or system human, MV4-11 + K-562 + COLO205 + SK-N-BE2 + OVCAR-8
# AKT2 = conditions: read-out: apparent Kd, n = 1
# AKT3 = conditions: read-out: apparent Kd, n = 1
# MAP2K2 = conditions: read-out: apparent Kd, compound concentrations: 100 nM and 1000 nM (sheet 'Samples'), n = 1
# MYLK3 = conditions: read-out: apparent Kd; compound concentrations: 100 nM and 1000 nM (sheet 'Samples'), CATDS: 0.56668098220649099; n = 1
# NQO1 = conditions: read-out: apparent Kd, n = 1
# RIOK2 = conditions: read-out: apparent Kd, n = 1
# ADRBK1 = conditions: read-out: apparent Kd, compound concentrations: 100 nM and 1000 nM (sheet 'Samples'), n = 1
# FLT4 = conditions: read-out: apparent Kd; compound concentrations: 100 nM and 1000 nM (sheet 'Samples'), CATDS: 0.144028041300378; n = 1
# MAP4K5 = conditions: read-out: apparent Kd; compound concentrations: 100 nM and 1000 nM (sheet 'Samples'), CATDS: 0.15363433252833; n = 1
# PLK1 = conditions: read-out: apparent Kd; compound concentrations: 100 nM and 1000 nM (sheet 'Samples'), CATDS: 0.58980024549807997; n = 1
# SLK = conditions: read-out: apparent Kd; compound concentrations: 100 nM and 1000 nM (sheet 'Samples'), CATDS: 0.13817903386438299; n = 1
# STK10 = conditions: read-out: apparent Kd; compound concentrations: 100 nM and 1000 nM (sheet 'Samples'), CATDS: 0.15967879525120501; n = 1
# AGK = conditions: read-out: apparent Kd, n = 1
# EGFR = conditions: read-out: apparent Kd; compound concentrations:100 nM and 1000 nM (sheet 'Samples'); n = 1
# HSP90B1 = conditions: read-out: apparent Kd; compound concentrations:100 nM and 1000 nM (sheet 'Samples'); n = 1
# MTHFD1 = conditions: read-out: apparent Kd; compound concentrations:100 nM and 1000 nM (sheet 'Samples'); n = 1
# NNT = conditions: read-out: apparent Kd, n = 1
# CDC42 = conditions: read-out: apparent Kd; compound concentrations: 100 nM and 1000 nM (sheet 'Samples'), CATDS: 0.22290293584535001; n = 1
# DCTPP1 = conditions: read-out: apparent Kd; compound concentrations: 100 nM and 1000 nM (sheet 'Samples'), CATDS: 0.21946869965493901; n = 1
# DJA1 = test system: T1, DJA1; conditions: read-out: apparent Kd; compound concentrations: 100 nM and 1000 nM (sheet 'Samples'), CATDS: 0.217792726025238; n = 1
# T1 construct: gene DNAJA1
# IRAK4 = conditions: read-out: apparent Kd; compound concentrations: 100 nM and 1000 nM (sheet 'Samples'), CATDS: 0.188463756574588; n = 1
# AKT1 = conditions: read-out: apparent Kd; compound concentrations:100 nM and 1000 nM (sheet 'Samples'); n = 1
# ATM = conditions: read-out: apparent Kd; compound concentrations:100 nM and 1000 nM (sheet 'Samples'); n = 1
# CAMK4 = conditions: read-out: apparent Kd; compound concentrations:100 nM and 1000 nM (sheet 'Samples'); n = 1
# JAK2 = conditions: read-out: apparent Kd; compound concentrations:100 nM and 1000 nM (sheet 'Samples'); n = 1
# MAP2K1 = conditions: read-out: apparent Kd; compound concentrations:100 nM and 1000 nM (sheet 'Samples'); n = 1
# PRKCD = conditions: read-out: apparent Kd; compound concentrations:100 nM and 1000 nM (sheet 'Samples'); n = 1
# PRKCQ = conditions: read-out: apparent Kd; compound concentrations: 100 nM and 1000 nM (sheet 'Samples'), CATDS: 0.49835750263786499; n = 1
# PRKCZ = conditions: read-out: apparent Kd; compound concentrations:100 nM and 1000 nM (sheet 'Samples'); n = 1
# TTN = conditions: read-out: apparent Kd; compound concentrations:100 nM and 1000 nM (sheet 'Samples'); n = 1
# [1] = compound concentrations:100 nM and 1000 nM (sheet 'Samples')
compound,measurement,setting,value
COc1cc2ncn(-c3cc(OCCc4ccccc4)c(C(N)=O)s3)c2cc1OC [GSK204925A],potency estimated from few doses,"AKT2; compound concentrations: 100 nM and 1000 nM (sheet 'Samples'), CATDS: 0.131386999232284",2.3 µM
same,potency estimated from few doses,"AKT3; compound concentrations: 100 nM and 1000 nM (sheet 'Samples'), CATDS: 0.150950387905983",1.57 µM
same,potency estimated from few doses,MAP2K2; CATDS: 0.14753696988114701,1.66 µM
same,potency estimated from few doses,MYLK3,0.137 µM
same,potency estimated from few doses,"NQO1; compound concentrations: 100 nM and 1000 nM (sheet 'Samples'), CATDS: 0.17515611913919399",1.1 µM
same,potency estimated from few doses,"RIOK2; compound concentrations: 100 nM and 1000 nM (sheet 'Samples'), CATDS: 0.13311346938063801",2.21 µM
COc1cc2ncn(-c3cc(OCc4ccncc4Br)c(C(N)=O)s3)c2cc1OC [GW854278X],potency estimated from few doses,ADRBK1; CATDS: 0.136000830332002,2.2 µM
same,potency estimated from few doses,FLT4,1.88 µM
same,potency estimated from few doses,MAP4K5,1.59 µM
same,potency estimated from few doses,PLK1,0.135 µM
same,potency estimated from few doses,SLK,2.1 µM
same,potency estimated from few doses,STK10,1.45 µM
CS(=O)(=O)CCNCc1ccc(-c2ccc3ncnc(Nc4ccc(OCc5ccccc5)c(Cl)c4)c3c2)o1.Cl [GW574783B_PKIS1],potency estimated from few doses,AGK; [1],1.95 µM
same,potency estimated from few doses,EGFR,0.156 µM
same,potency estimated from few doses,HSP90B1,1.71 µM
same,potency estimated from few doses,MTHFD1,1.95 µM
same,potency estimated from few doses,NNT; [1],1.2 µM
Cc1ccc(S(=O)(=O)Nc2ccc(Nc3nccc(Nc4cccc5[nH]ncc45)n3)cc2)cc1 [GSK581271A],potency estimated from few doses,"AGK; compound concentrations: 100 nM and 1000 nM (sheet 'Samples'), CATDS: 0.56358245780801897",1.53 µM
same,potency estimated from few doses,MAP2K2; CATDS: 0.44930961839154798,2.42 µM
O=C1N=C(N[C@H](CO)Cc2ccccc2)S/C1=C\c1ccc2ncccc2c1 [RO4503319-000],potency estimated from few doses,"AKT2; compound concentrations: 100 nM and 1000 nM (sheet 'Samples'), CATDS: 0.16502460627676999",2.47 µM
same,potency estimated from few doses,CDC42,1.29 µM
same,potency estimated from few doses,DCTPP1,1.33 µM
same,potency estimated from few doses,DJA1,1.35 µM
same,potency estimated from few doses,IRAK4,1.81 µM
Cc1cc(N2Cc3ccccc3C2)nc(Nc2ccc(S(=O)(=O)N3CCOCC3)cc2)n1.Cl [GSK1669917A],potency estimated from few doses,ADRBK1; CATDS: 0.38079622737555602,1.29 µM
same,potency estimated from few doses,MAP2K2; CATDS: 0.29465532437802699,2.17 µM
same,potency estimated from few doses,"NNT; compound concentrations: 100 nM and 1000 nM (sheet 'Samples'), CATDS: 0.33555608244827101",1.64 µM
NCC1CCC(CNc2nc(NCc3ccccc3OC(F)(F)F)ncc2[N+](=O)[O-])CC1 (stereo not shown) [BIRZ0518XX],potency estimated from few doses,AKT1,1.96 µM
same,potency estimated from few doses,AKT2; [1],1.97 µM
same,potency estimated from few doses,AKT3; [1],1.21 µM
same,potency estimated from few doses,ATM,0.249 µM
same,potency estimated from few doses,CAMK4,1.11 µM
same,potency estimated from few doses,JAK2,0.517 µM
same,potency estimated from few doses,MAP2K1,2.28 µM
same,potency estimated from few doses,NQO1; [1],1.29 µM
same,potency estimated from few doses,PRKCD,0.648 µM
same,potency estimated from few doses,PRKCQ,0.0403 µM
same,potency estimated from few doses,PRKCZ,2.02 µM
same,potency estimated from few doses,RIOK2; [1],1.91 µM
same,potency estimated from few doses,TTN,1.03 µM
